About 2,000 (36%) of roughly 5,500 compounds were called active. About 18% were inconclusive and are not listed. Cut-off read from the data, not from the text of the source: active = normalized growth mostly below about 0.91 (no sharp cut-off); inconclusive = no clear call, values can overlap the other calls; inactive = mostly above about 0.92. Some of the results follow.
Assay: chemical genetic growth profiling, strain panel (AID 1159580);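 note: tested at 20 µM; growth read once vehicle control cultures reached saturation at 30 °C; 1 = growth at the plate median or of vehicle wells; lower values mean less growth of the strain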
Settings: growth OD

Measured: normalized growth

O=C(O)CCCCC1SCC2NC(=O)NC21 (centres undefined)
inactive: S. cerevisiae deletion strains, locus YJL187C, strain SWE1, active compounds read low 0.991 | S. cerevisiae deletion strains, locus YJR043C, strain POL32, active compounds read low 0.971 | S. cerevisiae deletion strains, locus YJR066W, strain TOR1, active compounds read low 0.983 | S. cerevisiae deletion strains, locus YKL009W, strain mrt4, active compounds read low 0.994 | S. cerevisiae deletion strains, locus YKL068W, active compounds read low 1.01 | S. cerevisiae deletion strains, locus YKL085W, strain MDH1 (second series), active compounds read low 1.01 | S. cerevisiae deletion strains, locus YKL085W, strain MDH1, active compounds read low 1.01 | S. cerevisiae deletion strains, locus YKL160W, strain elf1, active compounds read low 1 | S. cerevisiae deletion strains, locus YKL190W, strain CNB1, active compounds read low 1.03 | S. cerevisiae deletion strains, locus YKR001C, strain vps1, active compounds read low 1 | S. cerevisiae deletion strains, locus YKR026C, strain gcn3, active compounds read low 0.982 | S. cerevisiae deletion strains, locus YKR091W, strain srl3, active compounds read low 0.992 | S. cerevisiae deletion strains, locus YLL001W, strain dnm1, active compounds read low 0.989 | S. cerevisiae deletion strains, locus YLL026W, active compounds read low 0.982 | S. cerevisiae deletion strains, locus YLL041C, strain sdh2, active compounds read low 0.977 | S. cerevisiae deletion strains, locus YLR027C, strain aat2, active compounds read low 0.994 | S. cerevisiae deletion strains, locus YLR039C, strain RIC1, active compounds read low 1.06 | S. cerevisiae deletion strains, locus YLR058C, strain SHM2, active compounds read low 1.01 | S. cerevisiae deletion strains, locus YLR102C, strain apc9, active compounds read low 0.998 | S. cerevisiae deletion strains, locus YLR113W, strain HOG1, active compounds read low 0.991 | S. cerevisiae deletion strains, locus YLR221C, strain rsa3, active compounds read low 1.01 | S. cerevisiae deletion strains, locus YLR258W, strain gsy2, active compounds read low 0.995 | S. cerevisiae deletion strains, locus YLR262C, strain YPT6 (second series), active compounds read low 0.992 | S. cerevisiae deletion strains, locus YLR262C, strain YPT6, active compounds read low 1.02 | S. cerevisiae deletion strains, locus YLR268W, strain sec22, active compounds read low 0.99 | S. cerevisiae deletion strains, locus YLR320W, strain mms22, active compounds read low 0.999 | S. cerevisiae deletion strains, locus YLR330W, strain CHS5, active compounds read low 1.01 | S. cerevisiae deletion strains, locus YLR342W, strain FKS1 (second series), active compounds read low 1 | S. cerevisiae deletion strains, locus YLR342W, strain FKS1, active compounds read low 0.972 | S. cerevisiae deletion strains, locus YLR357W, strain rsc2, active compounds read low 0.962 | S. cerevisiae deletion strains, locus YLR370C, strain arc18, active compounds read low 0.998 | S. cerevisiae deletion strains, locus YLR371W, strain rom2, active compounds read low 1.02 | S. cerevisiae deletion strains, locus YLR384C, strain iki3, active compounds read low 0.985 | S. cerevisiae deletion strains, locus YLR418C, strain cdc73, active compounds read low 1.02 | S. cerevisiae deletion strains, locus YML016C, strain PPZ1, active compounds read low 1.01 | S. cerevisiae deletion strains, locus YML032C, strain rad52, active compounds read low 0.983 | S. cerevisiae deletion strains, locus YML120C, strain ndi1, active compounds read low 0.976 | S. cerevisiae deletion strains, locus YML124C, strain tub3, active compounds read low 0.996 | S. cerevisiae deletion strains, locus YMR058W, strain fet3, active compounds read low 0.984 | S. cerevisiae deletion strains, locus YMR078C, strain ctf18, active compounds read low 1.02 | S. cerevisiae deletion strains, locus YMR125W, strain sto1, active compounds read low 0.989 | S. cerevisiae deletion strains, locus YMR129W, active compounds read low 0.997 | S. cerevisiae deletion strains, locus YMR205C, strain PFK2, active compounds read low 1 | S. cerevisiae deletion strains, locus YMR223W, strain ubp8, active compounds read low 1 | S. cerevisiae deletion strains, locus YMR231W, strain pep5, active compounds read low 0.997 | S. cerevisiae deletion strains, locus YMR307W, strain GAS1, active compounds read low 1.01 | S. cerevisiae deletion strains, locus YNL067W, strain RPL9B, active compounds read low 1 | S. cerevisiae deletion strains, locus YNL071W, strain lat1, active compounds read low 0.979 | S. cerevisiae deletion strains, locus YNL183C, strain NPR1, active compounds read low 0.984 | S. cerevisiae deletion strains, locus YNL209W, strain ssb2, active compounds read low 0.995 | S. cerevisiae deletion strains, locus YNL233W, strain BNI4, active compounds read low 0.99 | S. cerevisiae deletion strains, locus YNL248C, strain rpa49, active compounds read low 0.982 | S. cerevisiae deletion strains, locus YNL250W, strain rad50, active compounds read low 1.01 | S. cerevisiae deletion strains, locus YNL271C, strain bni1, active compounds read low 0.996 | S. cerevisiae deletion strains, locus YNL298W, strain CLA4, active compounds read low 1 | S. cerevisiae deletion strains, locus YNL307C, strain MCK1, active compounds read low 0.997 | S. cerevisiae deletion strains, locus YNL322C, strain KRE1 (second series), active compounds read low 0.973 | S. cerevisiae deletion strains, locus YNR049C, strain mso1, active compounds read low 0.978 | S. cerevisiae deletion strains, locus YNR052C, strain pop2, active compounds read low 0.996 | S. cerevisiae deletion strains, locus YOL006C, strain TOP1, active compounds read low 1.09 | S. cerevisiae deletion strains, locus YOL012C, strain htz1 1.05 | S. cerevisiae deletion strains, locus YOL147C, strain pex11, active compounds read low 1 | S. cerevisiae deletion strains, locus YOR001W, strain rrp6, active compounds read low 0.987 | S. cerevisiae deletion strains, locus YOR061W, strain CKA2, active compounds read low 1 | S. cerevisiae deletion strains, locus YOR069W, strain VPS5, active compounds read low 1.01 | S. cerevisiae deletion strains, locus YOR070C, strain gyp1, active compounds read low 1 | S. cerevisiae deletion strains, locus YOR080W, strain dia2, active compounds read low 0.978 | S. cerevisiae deletion strains, locus YOR083W, strain WHI5, active compounds read low 0.992 | S. cerevisiae deletion strains, locus YOR106W, strain vam3, active compounds read low 0.975 | S. cerevisiae deletion strains, locus YOR136W, strain idh2, active compounds read low 0.986 | S. cerevisiae deletion strains, locus YOR144C, strain elg1, active compounds read low 0.988 | S. cerevisiae deletion strains, locus YOR184W, strain ser1, active compounds read low 0.956 | S. cerevisiae deletion strains, locus YOR231W, strain MKK1, active compounds read low 1.01 | S. cerevisiae deletion strains, locus YOR265W, strain rbl2, active compounds read low 1.01 | S. cerevisiae deletion strains, locus YOR270C, strain vph1, active compounds read low 1.01 | S. cerevisiae deletion strains, locus YOR290C, strain snf2, active compounds read low 0.977 | S. cerevisiae deletion strains, locus YOR316C, strain cot1, active compounds read low 1 | S. cerevisiae deletion strains, locus YPL051W, strain arl3, active compounds read low 1.01 | S. cerevisiae deletion strains, locus YPL078C, strain atp4, active compounds read low 0.955 | S. cerevisiae deletion strains, locus YPL106C, strain sse1, active compounds read low 0.994 | S. cerevisiae deletion strains, locus YPL240C, strain hsp82, active compounds read low 0.98 | S. cerevisiae deletion strains, locus YPL241C, strain CIN2, active compounds read low 1.01 | S. cerevisiae deletion strains, locus YPL256C, strain CLN2, active compounds read low 1 | S. cerevisiae deletion strains, locus YPR119W, strain clb2, active compounds read low 0.992 | S. cerevisiae deletion strains, locus YPR141C, strain kar3, active compounds read low 1.01 | S. cerevisiae deletion strains, locus YPR163C, strain tif3, active compounds read low 1.01 | S. cerevisiae deletion strains, locus YPR167C, strain met16, active compounds read low 1 | S. cerevisiae deletion strains, strain wtn01, active compounds read low 0.992 | S. cerevisiae strains, strain wild type, active compounds read low 1.01
